The entries come from a sample that favours hits as a whole.
PI4K2A inh – qHTS for small molecular inhibitors of PI4K2A. actives 0.13% (n = 420,000). Phosphatidylinositol 4-kinase type 2-alpha (Homo sapiens), Q9BTU6. AID 1346378, 2018. activity change, negative = inhibition, % at 76.9 µM. purified PI4K2A, ADP-Glo luminescence, 1 h; hits give low values; in the data active means activity change below about -50%; inconclusive means mostly about -30% to -49%
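In this quantitative HTS, ADP production by PI4K2A was quantified luminescently after 1 h at ambient temperature; 100 microM adenosine served as plate-quality control.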
Tb PFK inh – qHTS Assay to Find Inhibitors of T. brucei phosphofructokinase. ATP-dependent 6-phosphofructokinase (Trypanosoma brucei brucei), O15648. T. brucei PFK, ADP-Glo luminescence. Potency, µM (series often up to 57.5 µM), usual class: inhibitors. actives 0.17% (n = 330,000); further: nearly all actives have a fitted effect of over 60% in size
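In TEA buffer at pH 8.0 with 5 mM MgCl2, enzyme (1.25 nM) converted F6P (0.5 mM) and ATP (0.1 mM) for 45 min at room temperature. ADP product was read by luciferase luminescence.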
PI5P4K alpha inh – qHTS for Inhibitors of phosphatidylinositol 5-phosphate 4-kinase (PI5P4K). PI5P4Kalpha enzyme, ADP-Glo luminescence, 60 min; hits give low values. AID 652105, 2013. max response, %. Phosphatidylinositol 5-phosphate 4-kinase type-2 alpha (Homo sapiens), P48426. actives 1.2% (n = 330,000); active means max response of -50% or lower; inconclusive means between -30% and -50%; inactive means -30% or higher; further: value at the top dose of about 77 µM
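ADP-Glo luminescence end-point after a 60 min room-temperature kinase reaction. PI5P4Kalpha and substrate in HEPES pH 7.4 buffer with EGTA, 0.1% CHAPS and 5% DMSO; ATP at 5 microM final.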
PGK inhibitor – qHTS Assay to Find Inhibitors of Phosphoglycerate Kinase; Phosphoglycerate kinase, glycosomal (Trypanosoma brucei brucei), P07378; PGK/GAPDH coupled, Kinase-Glo luminescence, 60 min; Potency, µM (highest dose often 57.5 µM), hits mostly inhibitors; actives 0.043% (n = 380,000); AID 602233, 2012; further: nearly all actives have a fitted effect of over 60% in size
Target sequence (P07378 whole entry, looked up): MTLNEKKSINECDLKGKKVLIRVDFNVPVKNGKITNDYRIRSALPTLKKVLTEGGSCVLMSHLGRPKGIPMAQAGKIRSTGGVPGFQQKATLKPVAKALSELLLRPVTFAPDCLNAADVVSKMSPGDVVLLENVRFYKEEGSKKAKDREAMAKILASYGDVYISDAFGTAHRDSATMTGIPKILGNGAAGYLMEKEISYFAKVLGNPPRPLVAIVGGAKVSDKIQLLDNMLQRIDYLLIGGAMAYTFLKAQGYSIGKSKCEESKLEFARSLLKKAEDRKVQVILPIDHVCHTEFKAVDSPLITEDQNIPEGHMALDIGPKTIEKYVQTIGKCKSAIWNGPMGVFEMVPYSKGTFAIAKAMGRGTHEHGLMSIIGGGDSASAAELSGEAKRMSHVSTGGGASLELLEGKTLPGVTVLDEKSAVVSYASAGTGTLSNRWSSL
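Recombinant glycosomal PGK reaction used 1,3-bisphosphoglycerate generated in-well by GAPDH (100nM final) in 100mM TEA pH 7.6, 5mM MgCl2, 0.01% Tween-20. After 60 minutes at room temperature, ATP was read by Kinase-Glo Plus luminescence end-point.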
Pin1 inhibitor – qHTS Assay to Find Inhibitors of Pin1 | Peptidyl-prolyl cis-trans isomerase NIMA-interacting 1 (Homo sapiens), Q13526 | actives 0.009% (n = 390,000) | Pin1 FP peptide displacement, HiFluor488, 10 min | Potency, µM (series often up to 115 µM), most hits filed as inhibitors; active means well fitted inhibition curve with a large enough effect in the polarisation, with a control signal flat, not every such curve was filed as active; inconclusive means small, poorly fitted or top-dose-only effect, or effect the other way, or a change in a side signal; inactive means no such curve, though single readings can be large or run the other way; the % refers to the polarisation
Target sequence (Q13526 whole entry, looked up): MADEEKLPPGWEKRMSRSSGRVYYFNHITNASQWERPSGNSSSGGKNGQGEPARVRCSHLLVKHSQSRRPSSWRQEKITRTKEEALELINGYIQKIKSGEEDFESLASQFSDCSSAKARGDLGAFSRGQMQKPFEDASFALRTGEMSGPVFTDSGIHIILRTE
ADP-Glo interf – qHTS for Inhibitors of PI5P4K: ADP-Glo counter assay | AID 743285, 2014 | ADP-Glo detection counter-screen, luciferase luminescence, no enzyme | shares compounds with PI5P4K alpha inh | Potency, µM (series often up to 76.9 µM), hits mostly inhibitors | 1,100 tested, under 10 active
A number is an active result; i = inactive; ? = inconclusive; nt = not tested or not shown. Unless noted, the call rests on the fitted dose curve; in most records, active means well fitted curve in the direction sought with a large enough effect; inconclusive means small, poorly fitted or top-dose-only effect, or another doubt; inactive means no such curve, though single readings can be large; an effect the other way counts as inactive or inconclusive.

SMILES	PI4K2A inh	Tb PFK inh	PI5P4K alpha inh	PGK inhibitor	Pin1 inhibitor	ADP-Glo interf
Cc1nc2sc(-c3ccccc3)cc2c(=O)n1-n1cccc1	i	i	i	i	i	nt
O=C1NN=C2CCCCCC12 (stereo not given)	i	nt	i	i	nt	i
CC(=O)Nc1ccc2nc(SCC(=O)NCCOc3ccccc3)sc2c1	i	i	-61.1	i	i	i
CC(=O)Oc1ccc(C(=O)Nc2cccc(C(=O)Nc3ccccc3C(=O)O)c2)cc1	i	i	-51.0	i	i	i
CCN(CC)C(=O)CSc1nc2ccc(NC(=O)CSc3nnc(N)s3)cc2s1	i	i	-56.7	i	?	i
CC(=O)Nc1cc(-c2ccc(CO)cc2)cn2c(-c3ccc(F)c(Cl)c3)cnc12	i	nt	-54.2	nt	nt	i
CCOC(=O)CNC(=O)CSc1nc2ccccc2c(=O)n1-c1ccc(Cl)cc1	i	nt	nt	nt	nt	nt
O=C(O)c1cccc(-n2cccc2/C=C2\NC(=O)N(Cc3ccc(F)cc3)C2=O)c1	i	i	?	i	i	nt
CN(C)C(=O)c1cccc(-c2cc(NC=O)c3ncc(-c4ccc(F)cc4)n3c2)c1	i	nt	i	nt	nt	nt
Cc1ccccc1NC(=O)Cc1nc(COC(=O)c2ccc(NC(N)=O)cc2)cs1	i	i	-56.4	i	i	i
Cc1ccc(NC(=S)NNC(=O)c2cnccn2)cc1	i	nt	nt	nt	nt	nt
CCCC(=O)Nc1ccc(O)c(C(C)=O)c1	i	nt	nt	nt	nt	nt
CC(Nc1nc2ncn(Cc3ccccc3)c2c(=O)[nH]1)C(=O)O (stereo not given)	i	i	-54.5	i	i	i
Cc1nnc(SCC(=O)Nc2sc3c(c2C(N)=O)CCC(C)C3)[nH]c1=O (stereo not given)	i	i	-53.6	i	i	i
COc1ccccc1C(=O)Nc1ccc(C(=O)Nc2ccccc2C(=O)O)cc1	i	i	-79.5	i	i	i
CCOC(=O)c1c(-c2ccco2)csc1NC(=O)COC(=O)c1cnc(C)cn1	i	?	-51.2	i	?	i
COc1cc(/C=N/N=C2/NC(=O)C(CC(=O)O)S2)ccc1OCc1ccc(Cl)cc1 (stereo not given)	i	i	i	i	i	nt
CCC(C(=O)OCCN1CCOC(c2ccccc2)C1C)c1ccccc1 (stereo not given)	i	nt	nt	nt	nt	nt
O=C(O)Cn1c(O)c(C2=c3ccccc3=NC2=O)sc1=O	i	i	i	i	?	nt
CCOc1ccc(Cl)cc1S(=O)(=O)n1cnc2ccccc21	i	i	i	i	i	i
O=C(Cc1ccc(S(=O)(=O)N2CCOCC2)s1)NC1CCCCC1	i	i	-50.9	i	i	i
Cc1oc(-c2ccc(Cl)cc2)cc1C(=O)N1CCC1(C)C(=O)O (stereo not given)	i	nt	-51.9	nt	nt	i
COc1cc(NC(=O)c2cccnc2SC)cc(OC)c1OC	i	i	i	i	i	nt
CCCCC/C(C=O)=C\c1ccccc1	i	nt	nt	nt	nt	nt
CNC(=S)N(Cc1cccs1)Cc1cc2ccc(OC)cc2[nH]c1=O	i	i	-60	i	i	i
SMILES	PI4K2A inh	Tb PFK inh	PI5P4K alpha inh	PGK inhibitor	Pin1 inhibitor	ADP-Glo interf
CC(=O)NC12CC3CC(C1)CC(C(=O)OCC(=O)Nc1ncc(Cl)c(C)c1Cl)(C3)C2	i	i	-52.0	i	?	i
CCCCC1=CC2=CC(=O)C(C)(OC(=O)c3cnc4ccccc4n3)C(=O)C2=CO1 (stereo not given)	nt	i	nt	nt	nt	nt
Cc1nc2sc(-c3ccccc3)cc2c(=O)n1N	-51.7	i	?	20µM	i	nt
Fc1cccc(Cl)c1CNc1ccc(N2CCCC2)cc1	i	i	-62.6	i	i	i
COc1ccccc1CNc1nc(NCc2ccccc2F)c2sccc2n1	i	nt	?	nt	nt	nt
Cc1cccc(NC(=O)CSc2nc3[nH]c(=O)cc(O)c3s2)c1	i	i	-52.7	i	i	i
O=C(O)c1cccc(NC(=O)c2cn(-c3ccccc3)nc2-c2cc3ccccc3o2)c1	i	i	-53	i	nt	i
O=Cc1ccc(O)cc1O	i	i	i	i	i	nt
O=C(O)c1ccc(-c2nc(-c3ccccc3Cl)cs2)cc1	i	i	-65	i	i	i
Cc1ccccc1SCc1noc(C(=O)NC(C)C)c1C(=O)O	i	i	i	i	i	nt
Cc1ccc(-n2c(COc3ccccc3)nnc2SCC(=O)Nc2ccc3c(c2)OCO3)cc1	i	nt	nt	nt	nt	nt
OCCCNc1cc(-c2ccnc(Nc3cccc(Cl)c3)n2)ccn1	i	i	-51.4	i	i	i
Cc1cc(C)cc(NC(=O)NC2CCN(S(=O)(=O)c3ccc(F)cc3)CC2)c1	i	nt	nt	nt	nt	nt
CCOC(=O)CC[C@H]1CC[C@]2(CCCN(C3CCCCC3)C2)O1	i	nt	nt	nt	nt	nt
O=C(CSc1nnnn1-c1ccc(O)cc1)NC1CCCCC1	i	i	i	i	i	nt
COc1ccc(C(=O)N2CCCC2(C)C(=O)O)cc1C(F)(F)F (stereo not given)	i	nt	-87	nt	nt	i
O=C(COC(=O)c1ccc(NS(=O)(=O)c2cccs2)cc1O)Nc1nc2ccccc2s1	i	i	-69.2	i	i	i
COc1cccc(Nc2nnc(SCC(=O)Nc3sccc3C(N)=O)s2)c1	i	i	-52	i	i	i
Clc1ccc(-c2nnn3c2nc(NCc2ccc4c(c2)OCO4)c2ccccc23)cc1	i	nt	nt	i	i	nt
O=C(NCc1ccc(Cl)cc1)C1CCCN(c2ncccn2)C1 (stereo not given)	i	nt	nt	nt	nt	nt
CCCc1cc(=O)[nH]c(SCC(=O)Nc2sc3c(c2C#N)CCC(C)C3)n1 (stereo not given)	i	i	-54.4	i	?	i
CCN(CC(=O)Nc1c(F)cccc1F)C(=O)c1cccc(-n2cccc2)c1	i	?	-67.7	?	i	i
Cn1c(CNc2ccccc2)cc(=O)n(C)c1=O	-69	i	nt	i	i	nt
CSc1nc2ccc(S(=O)(=O)N3CCOCC3)cc2s1	i	i	nt	i	i	nt
CCCCNC(=O)c1onc(CSc2ccc(OC)cc2)c1C(=O)O	i	i	-50	i	i	i
Cc1nc2ccccc2nc1OCC(=O)NCc1ccc2c(c1)OCO2	i	i	-61.9	i	i	i

Screening results from PubChem BioAssay.
